Screens from PubChem.
LASV entry inh = qHTS for Inhibitors of binding or entry into cells for Lassa Virus; Lassa virus pseudotype entry inhibition, cell reporter; Potency, µM (highest dose often 37.9 µM), inactives show at the top dose activity change, negative = inhibition, most hits filed as inhibitors; 1.2% of 300,000 active; AID 540256, 2011; calls by dose curve; tested in HEK293 cells; further: potency means the concentration at half of the fitted maximal effect; on the % scale 0 is the no-effect control and ±100 the full control effect; nearly all actives have a fitted effect of over 50% in size
Marburg entry inh = qHTS for inhibitors of binding or entry into cells for Marburg Virus | Marburg virus pseudotyped entry inhibition, cell reporter | Potency, µM (series often up to 37.8 µM), without a hit: at the highest dose activity change, negative = inhibition, usual class: inhibitors | AID 540276, 2011 | 1.8% of 300,000 active; calls by dose curve; tested in HEK293 cells; further: potency means the concentration at half of the fitted maximal effect; on the % scale 0 is the no-effect control and ±100 the full control effect
Shiga inhibitor = A qHTS for Small Molecule Inhibitors of Shiga Toxin; 9.2% of 290,000 active; AID 2315, 2010; Vero cells, Shiga toxin protein synthesis inhibition reporter; inhibition, % at 38.7 µM; in the data active means inhibition mostly above about 28%, no sharp cut-off; inactive means mostly below about 43%; further: 0% is about no effect
CHX counter = Cycloheximide Counterscreen for Small Molecule Inhibitors of Shiga Toxin. cell reporter, cycloheximide protein synthesis inhibition counterscreen. max response, %. 12% of 300,000 active. AID 2314, 2010; in the data active means max response mostly above about 13%, no sharp cut-off; inactive means mostly below about 14%; further: read at 38.3 µM for the half of the compounds with a filed dose; 0% is about no effect
* marks the source's active call; other numbers are inactive results; ? = inconclusive; / = no result given; [ ] = another dose, or the depositor's remark. An excerpt weighted towards active compounds, which were near 12% of everything screened.

SMILES | LASV entry inh | Marburg entry inh | Shiga inhibitor | CHX counter
CN(C)CCN(C(=O)c1ccc2c(c1)CCCC2)c1nc2cc3c(cc2s1)OCCO3 | ? | ? | -19.9 | -3.2
COCCN(CCOC)C(=O)COC(=O)c1cc([N+](=O)[O-])ccc1Cl | / | / | -9.7 | -0.5
O=[N+]([O-])c1ccc(Cl)c(/C=N/N2CCN(Cc3ccccc3Cl)CC2)c1 | -14.3% | -17.3% | -17.1 | -3.7
COc1ccc(CCNc2cc(C)[nH]c(=O)c2)cc1OC | 0.3%[46.1 µM] | 10.6%[46.1 µM] | -2.2 | -1.7
Fc1ccc(C2Nc3cccc4cccc(c34)N2)cc1 | -12.0%[46.1 µM] | 1.8%[46.1 µM] | 14.4 | 5.4
COC(=O)c1c(C)[nH]c(C(=O)/C=C/c2cccc(Cl)c2)c1C | 9.9% | 4.7% | 61.9* | 38.8*
C=CCn1c(=O)c(C(=O)Nc2ccccc2C(=O)OCC)c(O)c2ccccc21 | -0.1% | 11.6%[46.1 µM] | 3.4 | 2.5
COc1ccccc1Nc1c2c(nc3ccc(N)cc13)CCCC2 | / | / | -4.3 | -1.8
O=C(Nc1nc2ccccc2[nH]1)c1ccc(F)c(S(=O)(=O)N2CCOCC2)c1 | -3.7% | -25.7% | 44.1* | 49.8*
O=C(CN1CCN(c2ccc(O)cc2)CC1)N1CCc2ccccc21 | -3.5% | -0.2%[46.1 µM] | -5.7 | -3.8
O=C(Cc1cccs1)Nc1cccc(-c2nc3cc4ccccc4cc3[nH]2)c1 | ? | ? | 120* | 68*
CCOC(=O)CSc1nc(C)c2cc(C)c(C)cc2n1 | 1.5% | -14.1%[46.1 µM] | 14.3 | 24.6
Cc1ccc(CNC(=O)C2CCCN(S(=O)(=O)N3CC(C)CC(C)C3)C2)cc1 (centres undefined) | / | / | -2.5 | -4.0
Cc1cccc(CSc2cccc3cccnc23)c1 | 1.3% | ? | 152.4* | 60.5*
N/C(=N\OC(=O)COc1ccc([N+](=O)[O-])cc1)c1cccnc1 | -2.8% | 28.8%[46.1 µM] | 14.7 | -1.7
CS(=O)(=O)Nc1cccc(C2=NN(S(=O)(=O)c3ccccc3)C(c3ccco3)C2)c1 (centres undefined) | -15.8% | 1.1% | 36.7 | 16.4*
Cc1ccc(SCc2ccc(C(=O)N3CCCC3)cc2)cc1 | / | -0.2%[46.1 µM] | 95.7* | 39.3*
Cc1csc2c(=O)sc(NC(=O)c3ccc(F)cc3Cl)nc12 | / | / | 2.2 | -1.1
Cc1ccccc1C(=O)Nc1sc2c(c1C(=O)N1CCC(C)CC1)CCC(C)C2 (centres undefined) | 21.0%[46.1 µM] | -20.4%[46.1 µM] | / | /
COc1ccc(CNC(=O)[C@@H](C)NC(=O)C2CCN(C(=O)[C@@H](N)CCSC)CC2)cc1 | / | / | -5.6 | -1.4
CSCC[C@H](NC(=O)[C@H](CC(C)C)NC(=O)CNC(=O)[C@H](Cc1ccc(O)cc1)NC(=O)[C@H](Cc1ccccc1)NC(=O)[C@H](CCC(N)=O)NC(=O)[C@H](CCC(N)=O)NC(=O)[C@@H]1CCCN1C(=O)[C@H](CCCCN)NC(=O)[C@@H]1CCCN1C(=O)[C@@H](N)CCCN=C(N)N)C(N)=O | / | / | -5.6 | -2.3
CC(=O)O[C@]1(C(C)=O)CC[C@H]2[C@@H]3C[C@H](C)C4=CC(=O)CC[C@]4(C)[C@H]3CC[C@@]21C | ? | -40.8% | 8.2 | -1.5
Cc1cc(C)cc(-n2ncc3c2CCCC3NC(=O)c2cc(C)n(C)n2)c1 (centres undefined) | / | / | 36.1* | 21.7*
CCn1c(Cc2cccn2C)nnc1SCC(=O)c1ccc(C)cc1 | -7.3% | ? | 129.1* | 34.9*
Cc1cccc(/C(N)=N/OC(=O)N2CCOCC2)c1 | 16.4µM* | 23.1µM* | 101.0* | 23.6*
SMILES | LASV entry inh | Marburg entry inh | Shiga inhibitor | CHX counter
COc1cc(NC(=O)c2ccco2)c(OC)cc1NC(=O)Nc1ccc(Cl)cc1 | -26.4% | -29.0% | 52.7 | -3.2
CCOC(=O)c1cc(C(=O)OCC)cc(-n2cc(O)c(C(=O)OCC)n2)c1 | 7.9% | 1.0% | -7.8 | -0.8
CCOC(=O)c1ccc(-n2c(N)c(C(=O)OC)c3nc4ccccc4nc32)cc1 | -26.5%[46.1 µM] | / | / | /
O=C(Nc1ccc(Cl)cc1)N(C1=NCCC1)c1ccc(OC(F)F)cc1 | ? | -8.8% | 74.5* | 40.9*
O=C(COc1ccc(Cl)cc1Cl)Nc1c(-c2cccs2)nc2ccccn12 | 11.2% | -19.4% | 29.6 | 12.7*
CN(Cc1nc(-c2cccc(Cl)c2)no1)C1CCOCC1 | / | / | 83.8* | 34.9*
Cc1ccc(S(=O)(=O)/N=C2/C=C(Sc3ncn[nH]3)C(=O)c3ccccc32)c(C)c1 | 4.11µM* | ? | 16.2 | 19.4*
Cc1ccc(NC(=O)[C@@H]2CCCN2S(=O)(=O)c2ccc(Cl)cc2)cc1 | ? | -28.3% | / | /
Cc1ncsc1CCOC(=O)c1ccccc1 | 8.0% | 20.3%[46.1 µM] | 58.0* | 37.7*
C=C[C@@]1(C)CC[C@H]2C(=CC[C@@H]3[C@]2(C)CCC[C@@]3(C)C(=O)O)C1 | / | / | -10.2 | -3.9
Cc1ccc(SCCC(=O)N2CCOCC2)cc1 | 6.2% | ? | 82.2 | 26.2*
O=C(Nc1ccccc1Cl)c1ccc2nc(N3CCOCC3)sc2c1 | / | / | 19.3 | 11.1*
C/C(CC(=O)Nc1ccccn1)=N\NC(=O)c1ccc(C)cc1 | 21.3% | ? | 56.8 | 18.4*
COc1cccc(NC(=O)CCC(=O)Nc2ccc3nc(N4CCOCC4)cc(C)c3c2)c1 | 3.5% | ? | 81.4* | 37.0*
CCn1cc(CNC(=O)c2cc(COc3ccc(F)cc3Cl)on2)cn1 | ? | 14.6µM* | 38.4 | -1.9
Cc1onc(C(=O)Nc2cccc(C(F)(F)F)c2)c1[N+](=O)[O-] | / | / | 21.9 | 26.8*
CCC(CO)N=C1CC(C)(C)CC(=O)/C1=C(/O)CCCN1C(=O)c2ccccc2C1=O (centres undefined) | -9.4%[46.1 µM] | -18.9%[46.1 µM] | -4.6 | -0.5
CCOC(=O)c1c(N)sc(C(=O)OC)c1C | / | / | 39.6 | 17.0
CN(C)c1nc(-c2ccccc2)c2cnn(Cc3ccccc3)c2n1 | -23.3% | ? | -14.4 | -2.6
O=C(Nc1ccccc1)Nc1ccc2ccccc2n1 | / | / | 71.8 | 16.1
CCn1ccnc1CN(C)C(=O)c1cc(COc2ccc(OC)c3ccccc23)on1 | ? | -12.1%[46.1 µM] | 11.9 | 8.3*
CC(C)CCNC(=O)c1ccc2c(c1)ncn2C1CCCCC1 | 3.5% | -1.7% | 42.0* | 19.2
COc1ccc(NS(=O)(=O)c2ccc(N3CC(O)=C(c4ccccc4)C3=N)cc2)cc1 | ? | -1.6%[46.1 µM] | -10.2 | 8.0
Cc1ccc(NC(=O)c2ccc(Nc3c([N+](=O)[O-])cc([N+](=O)[O-])cc3[N+](=O)[O-])cc2)cc1 | ? | 10µM* | -15.5 | -4.0
Cc1cccc(-c2oc3ccccc3c2C#CCCO)c1 | / | / | 10.4 | 1.4
SMILES | LASV entry inh | Marburg entry inh | Shiga inhibitor | CHX counter
O=C1OCC/C1=C\c1ccccc1O | 4.2% | -0.1% | 1.7 | -2.6
O=C(CC1CC2CCC1C2)Nc1nc(-c2ccccn2)cs1 (centres undefined) | ? | -1.0%[46.1 µM] | 78.4* | 46.4*
Cc1ccc(NC(=S)NC(=O)C2CCCC2)cc1C | ? | ? | 90.9* | 50.0*
CC(=O)N1N=C(c2ccc(NS(C)(=O)=O)cc2)CC1c1ccc2nccnc2c1 (centres undefined) | 10.7%[46.1 µM] | ? | -6.7 | -1.6
CC(C)(C)c1ccc2c(c1)C(=O)c1ccccc1C2=O | 8.91µM* | ? | 77.3* | 32.3*
CC1CCCN(c2oc(-c3cccc4ccccc34)nc2C#N)C1 (centres undefined) | ? | 14.7% | -2.1 | 12.4
Cc1cc(C)cc(C(=O)NC(CC(N)=O)c2ccc(NC3CCCC3)c([N+](=O)[O-])c2)c1 (centres undefined) | / | / | -9.8 | -1.9
O=C(NCCc1ccccc1)c1ccc2nc(N3CCOCC3)sc2c1 | / | / | 13.9 | 11.8*
Cc1cc(C)c2nc(NC(=O)[C@@H](NC(=O)c3cccc(S(=O)(=O)N4CCOCC4)c3)C(C)C)sc2c1 | ? | -33.7% | 64.1* | 31.8*
